Data from PubChem BioAssay AID493192 (National Center for Advancing Translational Sciences (NCATS), 2011).
Inconclusive results are not listed. Where a call stands in place of a potency, no number is given. Active and inactive are the calls of the source. The call rests on the fitted dose curve; in most records, active means well fitted activation curve with a large enough effect; inconclusive means small, poorly fitted or top-dose-only effect; inactive means no such curve, though single readings can be large or run the other way.

assay: qHTS Assay for Identifying a Potential Treatment of Ataxia-Telangiectasia: Hit Validation; details: Ataxia-telangiectasia cell-based hit validation qHTS, in ATM-null A-T patient fibroblasts; series mostly up to 76.9 µM;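 further: phospho-KAP1 level by AlphaLISA as a proxy for ATM-like kinase activity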
How it was run: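 hTERT-immortalized A-T patient fibroblasts (F2112) were dosed at up to 76.7 uM final for 60 min at 37C. After a further 30 min incubation, cells were lysed, and phospho-KAP1 was detected by AlphaLISA after 6 hr at 25C.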
Potency means the concentration at half of the fitted maximal effect.

Row | SMILES | Potency
1 | CC(C)OP(=O)(OC(C)C)C(O)c1ccc(N(C)C)cc1 (stereo not drawn) | inactive
2 | COC(=O)c1cccc2c1-c1ccccc1/C2=N\NC(N)=O | inactive
3 | COc1ccccc1S(=O)(=O)Nc1ccc(-c2nnc3n2CCCCC3)cc1 | inactive
4 | S=c1[nH]nc(Cn2c(-c3ccccn3)nc3ccccc32)n1-c1ccc2c(c1)OCCO2 | inactive
5 | CC12CCC(C(=O)NNc3ccc([N+](=O)[O-])cc3)(OC1=O)C2(C)C (stereo not drawn) | inactive
6 | O=C(CCCC(=O)N1CCCC1)N1CCCC1 | inactive
7 | COCCNC(=O)c1c(N)n(-c2cccc(C)c2)c2nc3ccccc3nc12 | 41.2 µM (active)
8 | Cc1ccc2c(c1)C(=O)CC(O)(C(F)(F)F)O2 (stereo not drawn) | inactive
9 | COC(=O)c1ccc2[nH]c3cccc(/C(=C/c4ccccc4)c4ccccc4)c3c2c1 | inactive
10 | CCOC(=O)c1[nH]c(COC(=O)c2ccccc2NC(=O)c2ccco2)c(C(=O)OCC)c1C | inactive
11 | COc1ccccc1C1CCN(C(=O)c2ccc(Cl)cc2)CC1 | inactive
12 | CCOC(=O)C1CCN(C(=O)c2cc3cc(Cl)ccc3[nH]2)CC1 | inactive
13 | Cc1[nH]c2c(C)cccc2c1CN1CCC(CO)(Cc2ccccc2)CC1 | 1.16 µM (active)
14 | Cc1cc2c(c(=O)o1)C(CCC1CCCCC1)C(C#N)=C(N)O2 (stereo not drawn) | inactive
15 | O=[N+]([O-])c1ccc(F)cc1F | 29.2 µM (active)
16 | COc1ccc(-c2nc3n(c2C)Cc2ccccc2-3)cc1 | inactive
17 | Cc1ccc(C(=O)c2c(C)oc3c2C(=O)C(=O)c2ccccc2-3)cc1 | 26 µM (active)
18 | CC(C)(C)n1nc2c(c1NC(=O)C1CC(=O)N(c3ccc(Cl)cc3)C1)CS(=O)(=O)C2 (stereo not drawn) | inactive
